Reference: PubChem BioAssay (NCI)
This is part of a sample that, as a whole, favours compounds with a hit. Of some 79,000 tested, about 15% had one in any assay. Calls of active or inactive are those of the source. Cut-off read from the data, not from the text of the source: active = growth inhibition above about 70%; inactive = the rest.

What was measured:
[1] = NCI Yeast Anticancer Drug Screen. Data for the rad52 strain (AID 147);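 note: 0% = growth of vehicle-treated control cultures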; conditions: S. cerevisiae rad52 mutant growth inhibition, active compounds read high
Summary of the method: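 DNA repair-defective yeast; compound exposure; growth scored against vehicle controls.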

[2] = NCI Yeast Anticancer Drug Screen. Data for the wt1 strain (AID 149);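 note: 0% = growth of vehicle-treated wt1 cultures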; conditions: S. cerevisiae wt1 strain (SPY 50644) growth inhibition, active compounds read high
Summary of the method: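 The wt1 strain was treated with compounds, and growth was compared with vehicle-treated cultures to give inhibition.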

[3] = NCI Yeast Anticancer Drug Screen. Data for the rad50EPP+ strain (AID 151);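 note: 0% = growth of vehicle-treated control cultures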; conditions: S. cerevisiae rad50 mutant strain, active compounds read high
Summary of the method: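 rad50EPP+ yeast treated with test compounds. Readout: growth vs vehicle control.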

[4] = NCI Yeast Anticancer Drug Screen. Data for the mgt1 strain (AID 153); conditions: S. cerevisiae mgt1 mutant growth inhibition, active compounds read high
Summary of the method: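 Growth inhibition relative to vehicle controls was scored for the mgt1 yeast strain after compound exposure.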

[5] = NCI Yeast Anticancer Drug Screen. Data for the rad50 strain (AID 155);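 note: 0% = growth of vehicle-only cultures of the same strain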; conditions: S. cerevisiae rad50 strain growth inhibition, active compounds read high
Summary of the method: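 Cells are treated with compound, grown, and their growth is then scored against vehicle-only cultures of the same repair-deficient yeast strain.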

[6] = NCI Yeast Anticancer Drug Screen. Data for the mec2-1 strain (AID 157); conditions: S. cerevisiae mec2-1 strain, active compounds read high
Summary of the method: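 Growth inhibition is read against vehicle-treated controls after compound exposure of the mec2-1 yeast strain, which is defective in DNA damage repair or cell cycle control.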

[7] = NCI Yeast Anticancer Drug Screen. Data for the rad14 strain (AID 159);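 note: 0% = growth of vehicle-treated control cultures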; conditions: S. cerevisiae rad14 strain growth inhibition, active compounds read high
Summary of the method: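 Readout: yeast growth inhibition, referenced to vehicle-only cultures. Strain bears a defined alteration in DNA damage repair.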

[8] = NCI Yeast Anticancer Drug Screen. Data for the sgs1 mgt1 strain (AID 161);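 note: 0% = growth of cultures given vehicle only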; conditions: S. cerevisiae sgs1 mgt1 strain, active compounds read high
Summary of the method: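 Growth of a repair-deficient yeast mutant was monitored after compound treatment and expressed as inhibition relative to vehicle-treated cultures.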

[9] = NCI Yeast Anticancer Drug Screen. Data for the CLN2oe strain (AID 163);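 note: 0% = growth of vehicle-only control cultures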; conditions: S. cerevisiae CLN2oe strain, active compounds read high
Summary of the method: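 Compound-treated yeast; growth vs vehicle ctrl = % inhibition. Genetically altered strain (cell-cycle control).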

[10] = NCI Yeast Anticancer Drug Screen. Data for the cln2 rad14 strain (AID 165);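 note: 0% = growth equal to vehicle treated cultures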; conditions: S. cerevisiae cln2 rad14 strain, active compounds read high
Summary of the method: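 Growth inhibition, relative to vehicle-treated controls, is the read-out. The test organism is a yeast strain with defined genetic alterations, cln2 rad14.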

[11] = NCI Yeast Anticancer Drug Screen. Data for the bub3 strain (AID 167); conditions: S. cerevisiae bub3 mutant strain, active compounds read high
Summary of the method: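 Part of a panel of yeast mutants defective in DNA damage repair or cell cycle regulation. Each strain is grown with compound, and inhibition is calculated relative to solvent-treated cultures.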

[12] = NCI Yeast Anticancer Drug Screen. Data for the wt2 strain (AID 169);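 note: 0% = growth of vehicle-treated yeast cultures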; conditions: S. cerevisiae wt2 strain growth inhibition, active compounds read high
Summary of the method: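 Compound exposure of yeast; growth compared with vehicle controls; inhibition reported.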

[13] = NCI Yeast Anticancer Drug Screen. Data for the mlh1 strain (AID 171);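 note: 0% = growth of vehicle-treated control cultures of the same strain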; conditions: S. cerevisiae mlh1 strain growth inhibition, active compounds read high
Summary of the method: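 Compounds are applied to a genetically altered yeast strain, and its growth is compared with that of vehicle-treated cultures to give percent inhibition.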

[14] = NCI Yeast Anticancer Drug Screen. Data for the sgs1 strain (AID 173);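 note: 0% = growth of vehicle-only control cultures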; conditions: S. cerevisiae sgs1 mutant, active compounds read high
Summary of the method: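 Compounds applied to genetically altered yeast; growth compared with vehicle-treated cultures to give % inhibition.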

[15] = NCI Yeast Anticancer Drug Screen. Data for the mlh1 rad18 strain (AID 175); conditions: S. cerevisiae mlh1 rad18 strain growth inhibition, active compounds read high
Summary of the method: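 Cells of a genetically altered yeast strain, deficient in DNA damage repair, were treated with compound. Their growth was then compared with that of vehicle-treated cultures to give inhibition.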

[16] = NCI Yeast Anticancer Drug Screen. Data for the rad18 strain (AID 177); conditions: S. cerevisiae rad18 mutant growth inhibition, active compounds read high
Summary of the method: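 Compounds are applied to a repair-deficient yeast strain, and growth is compared with that of vehicle-treated cultures to give percent inhibition.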

[17] = at 5.0 µM (retest, dose inferred, filed as 0.5)
[18] = at 50.0 µM (retest, dose inferred, filed as 5.0)

Measured: growth inhibition

CCCCOC(=O)CSSCC(=O)OCCCC
inactive: [1]; at 1.2 µM -20% | [1]; at 3.7 µM -9% | [1]; at 11.0 µM 28% | [2]; at 1.2 µM -7% | [2]; at 3.7 µM -2% | [2]; at 11.0 µM 13% | [3]; at 1.2 µM -17% | [3]; at 3.7 µM -5% | [3]; at 11.0 µM 45% | [4]; at 1.2 µM 16% | [4]; at 3.7 µM 10% | [4]; at 11.0 µM 45% | [5]; at 1.2 µM -11% | [5]; at 3.7 µM 2% | [5]; [17] 44% | [5]; at 11.0 µM 17% | [6]; at 1.2 µM -38% | [6]; at 3.7 µM -10% | [6]; [17] 48% | [6]; at 11.0 µM 7% | [7]; at 1.2 µM -11% | [7]; at 3.7 µM -13% | [7]; at 11.0 µM -3% | [8]; [17] 9% | [9]; at 1.2 µM 8% | [9]; at 3.7 µM 4% | [9]; at 11.0 µM 8% | [9]; at 33.0 µM 61% | [10]; [17] 32% | [11]; at 1.2 µM 14% | [11]; at 3.7 µM 14% | [11]; [17] 56% | [11]; at 11.0 µM 53% | [12]; at 1.2 µM -15% | [12]; at 3.7 µM -1% | [12]; at 11.0 µM 8% | [13]; at 1.2 µM -26% | [13]; at 3.7 µM 7% | [13]; at 11.0 µM 37% | [14]; at 1.2 µM -30% | [14]; at 3.7 µM -8% | [14]; at 11.0 µM 18% | [15]; [17] 40% | [16]; at 1.2 µM -2% | [16]; at 3.7 µM 15% | [16]; at 11.0 µM 40%
active: [1]; at 33.0 µM 83% | [1]; at 100.0 µM 97% | [2]; at 33.0 µM 81% | [2]; at 100.0 µM 97% | [3]; at 33.0 µM 89% | [3]; at 100.0 µM 97% | [4]; at 33.0 µM 83% | [4]; at 100.0 µM 99% | [5]; at 33.0 µM 76% | [5]; [18] 99% | [5]; at 50.0 µM 91% | [5]; at 100.0 µM 97% | [6]; at 33.0 µM 80% | [6]; [18] 99% | [6]; at 50.0 µM 91.9% | [6]; at 100.0 µM 98% | [7]; at 33.0 µM 71% | [7]; at 100.0 µM 97% | [8]; [18] 99% | [9]; at 100.0 µM 98% | [10]; [18] 99% | [11]; at 33.0 µM 88% | [11]; [18] 98% | [11]; at 100.0 µM 99% | [12]; at 33.0 µM 70% | [12]; at 100.0 µM 98% | [13]; at 33.0 µM 74% | [13]; at 100.0 µM 98% | [14]; at 33.0 µM 70% | [14]; at 100.0 µM 96% | [15]; [18] 99% | [15]; at 50.0 µM 90.2% | [16]; at 33.0 µM 84% | [16]; at 100.0 µM 98%

O=C(/C=C/c1cccc(Br)c1)c1ccc(Cl)cc1
inactive: [1]; at 1.2 µM -26% | [1]; at 3.7 µM -14% | [1]; at 11.0 µM -6% | [1]; at 33.0 µM 28% | [2]; at 1.2 µM -46% | [2]; at 3.7 µM -44% | [2]; at 11.0 µM -12% | [2]; at 33.0 µM 9% | [2]; at 100.0 µM 63% | [3]; at 1.2 µM -62% | [3]; at 3.7 µM -22% | [3]; at 11.0 µM -25% | [3]; at 33.0 µM -13% | [3]; at 100.0 µM 2% | [4]; at 1.2 µM -40% | [4]; at 3.7 µM -36% | [4]; at 11.0 µM -13% | [4]; at 33.0 µM 32% | [5]; at 1.2 µM -9% | [5]; at 3.7 µM 0% | [5]; [17] 35% | [5]; at 11.0 µM 27% | [5]; at 33.0 µM 66% | [5]; [18] 47% | [6]; at 1.2 µM -65% | [6]; at 3.7 µM -68%
active: [1]; at 100.0 µM 76% | [4]; at 100.0 µM 70% | [5]; at 50.0 µM 81.9% | [5]; at 100.0 µM 82%
